# Measurements from the supplement of paper PMC10849652.
# Targets with a hit are over-represented here; the source holds about 7,900 in all. About 0.6% of all pairs of compound and target were hits. A number with no mark means an inactive call.
# How the values were obtained:
# Test in all cases: log2 fold change, soluble protein after heating vs DMSO (PISA); higher = thermal stabilisation; K562 cells, 10 uM, 30 min; active = over 0.2 and 3.5 SD of the protein, either way, in both replicates (recomputed)
# saracatinib = compound: CN1CCN(CCOc2cc(OC3CCOCC3)c3c(Nc4c(Cl)ccc5c4OCO5)ncnc3c2)CC1 [saracatinib]
# Method in brief: (§1)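 K562 cells at 2×10^6 cells/mL were given 10 μM compound for 30 min. Aliquots then went through 3 min of heating across 48°C-58°C, were pooled, and were extracted in PBS with 0.5% NP-40 at 4°C, and the supernatant after 21,000xg for 90 min was quantified by TMTpro 16plex LC-MS/MS with channel sums equalised. Thermal stability relative to control samples, from duplicates, is given as log2 fold change.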
# sotrastaurin = compound: CN1CCN(c2nc(C3=C(c4c[nH]c5ccccc45)C(=O)NC3=O)c3ccccc3n2)CC1 [sotrastaurin]
# Method in brief: as §1
# alvocidib = compound: CN1CC[C@H](c2c(O)cc(O)c3c(=O)cc(-c4ccccc4Cl)oc23)[C@H](O)C1 [alvocidib]
# Method in brief: as §1
# Tubastatin A = compound: CN1CCc2c(c3ccccc3n2Cc2ccc(C(=O)NO)cc2)C1 [Tubastatin A]
# Method in brief: as §1
# [1] = compound: CNC(=O)C1=CC=CC=C1NC2=NC(=NC=C2Cl)NC3=C(C=C(C=C3)N4CCOCC4)OC
# Method in brief: as §1
# defactinib = compound: CNC(=O)c1ccc(Nc2ncc(C(F)(F)F)c(NCc3nccnc3N(C)S(C)(=O)=O)n2)cc1 [defactinib]
# Method in brief: as §1
# rucaparib = compound: CNCc1ccc(-c2[nH]c3cc(F)cc4c3c2CCNC4=O)cc1 [rucaparib]
# Method in brief: as §1
# [2] = compound: CNc1nc(-c2ccc3c(N)n[nH]c3c2)cc(N2C[C@@H](C(=O)NC3CCCCC3)CC[C@H]2C)n1
# Method in brief: as §1
# encorafenib = compound: COC(=O)N[C@@H](C)CNc1nccc(-c2cn(C(C)C)nc2-c2cc(Cl)cc(NS(C)(=O)=O)c2F)n1 [encorafenib]
# Method in brief: as §1
# [3] = compound: COC(=O)[C@H](CCSC)NC(=O)C1=C(C=C(C=C1)NC[C@H](CS)N)C2=CC=CC=C2
# Method in brief: as §1
# Chain of UniProt Q9BQD3 (Q9BQD3 whole entry, looked up): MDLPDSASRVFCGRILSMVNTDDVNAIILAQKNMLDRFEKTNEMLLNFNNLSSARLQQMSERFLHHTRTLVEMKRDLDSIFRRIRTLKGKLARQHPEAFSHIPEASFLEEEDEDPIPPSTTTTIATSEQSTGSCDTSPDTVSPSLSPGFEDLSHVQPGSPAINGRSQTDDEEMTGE
# Chain of UniProt Q93074 (Q93074 whole entry, looked up): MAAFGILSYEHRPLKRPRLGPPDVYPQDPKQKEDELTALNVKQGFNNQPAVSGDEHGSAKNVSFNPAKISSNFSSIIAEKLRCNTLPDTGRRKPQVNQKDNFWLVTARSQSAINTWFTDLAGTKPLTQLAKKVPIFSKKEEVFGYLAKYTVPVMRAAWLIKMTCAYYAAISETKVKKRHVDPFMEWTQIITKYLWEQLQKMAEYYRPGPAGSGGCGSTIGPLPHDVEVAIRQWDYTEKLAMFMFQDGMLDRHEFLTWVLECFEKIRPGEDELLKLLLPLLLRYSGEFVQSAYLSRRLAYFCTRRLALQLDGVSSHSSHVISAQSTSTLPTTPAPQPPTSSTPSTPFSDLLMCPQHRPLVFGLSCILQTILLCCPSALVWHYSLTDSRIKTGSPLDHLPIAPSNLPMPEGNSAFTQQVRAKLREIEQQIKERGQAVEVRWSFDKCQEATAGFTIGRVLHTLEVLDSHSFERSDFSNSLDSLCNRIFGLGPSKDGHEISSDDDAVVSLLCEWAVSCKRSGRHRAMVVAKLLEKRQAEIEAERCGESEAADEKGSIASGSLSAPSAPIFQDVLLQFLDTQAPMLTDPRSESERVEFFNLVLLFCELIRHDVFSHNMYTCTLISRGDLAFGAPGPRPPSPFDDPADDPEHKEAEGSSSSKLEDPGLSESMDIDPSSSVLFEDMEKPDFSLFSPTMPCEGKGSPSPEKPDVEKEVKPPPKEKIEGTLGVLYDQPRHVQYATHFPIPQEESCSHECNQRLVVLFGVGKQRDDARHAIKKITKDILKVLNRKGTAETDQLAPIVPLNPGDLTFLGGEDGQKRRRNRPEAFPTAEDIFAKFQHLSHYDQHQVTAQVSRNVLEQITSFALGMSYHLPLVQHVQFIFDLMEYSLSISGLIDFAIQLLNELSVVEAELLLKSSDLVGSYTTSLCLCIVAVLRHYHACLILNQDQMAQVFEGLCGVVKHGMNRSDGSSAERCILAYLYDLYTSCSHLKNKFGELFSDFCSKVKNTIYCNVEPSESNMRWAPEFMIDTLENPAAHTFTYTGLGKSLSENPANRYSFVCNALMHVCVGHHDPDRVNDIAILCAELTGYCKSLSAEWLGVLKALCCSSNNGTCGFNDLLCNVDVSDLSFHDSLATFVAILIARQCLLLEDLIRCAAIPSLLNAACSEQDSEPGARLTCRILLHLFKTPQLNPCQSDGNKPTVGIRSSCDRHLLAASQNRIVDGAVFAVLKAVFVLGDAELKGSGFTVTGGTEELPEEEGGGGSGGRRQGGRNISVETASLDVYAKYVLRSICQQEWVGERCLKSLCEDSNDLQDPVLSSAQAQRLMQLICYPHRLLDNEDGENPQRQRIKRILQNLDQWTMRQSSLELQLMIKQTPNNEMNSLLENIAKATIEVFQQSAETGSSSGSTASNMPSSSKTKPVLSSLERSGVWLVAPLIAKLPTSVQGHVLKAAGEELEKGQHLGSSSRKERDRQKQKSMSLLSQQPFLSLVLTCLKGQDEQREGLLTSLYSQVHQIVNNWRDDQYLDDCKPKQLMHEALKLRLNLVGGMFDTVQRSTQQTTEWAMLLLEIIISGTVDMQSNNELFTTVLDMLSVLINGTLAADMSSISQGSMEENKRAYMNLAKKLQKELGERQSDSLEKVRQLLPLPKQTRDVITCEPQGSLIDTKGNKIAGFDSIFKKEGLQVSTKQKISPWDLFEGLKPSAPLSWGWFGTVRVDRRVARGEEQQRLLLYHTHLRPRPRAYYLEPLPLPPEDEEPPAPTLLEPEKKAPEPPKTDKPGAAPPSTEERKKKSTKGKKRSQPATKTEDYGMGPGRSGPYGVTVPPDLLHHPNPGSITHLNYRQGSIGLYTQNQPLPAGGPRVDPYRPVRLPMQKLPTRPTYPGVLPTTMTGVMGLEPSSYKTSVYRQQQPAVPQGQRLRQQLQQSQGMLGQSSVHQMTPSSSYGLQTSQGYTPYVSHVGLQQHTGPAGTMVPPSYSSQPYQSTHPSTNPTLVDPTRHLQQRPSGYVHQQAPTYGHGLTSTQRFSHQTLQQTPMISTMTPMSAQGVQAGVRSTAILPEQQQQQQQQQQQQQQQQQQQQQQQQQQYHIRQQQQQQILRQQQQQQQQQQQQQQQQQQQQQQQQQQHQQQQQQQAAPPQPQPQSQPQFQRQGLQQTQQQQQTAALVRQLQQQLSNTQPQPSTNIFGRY
# Chain of UniProt Q6UWB1 (Q6UWB1 whole entry, looked up): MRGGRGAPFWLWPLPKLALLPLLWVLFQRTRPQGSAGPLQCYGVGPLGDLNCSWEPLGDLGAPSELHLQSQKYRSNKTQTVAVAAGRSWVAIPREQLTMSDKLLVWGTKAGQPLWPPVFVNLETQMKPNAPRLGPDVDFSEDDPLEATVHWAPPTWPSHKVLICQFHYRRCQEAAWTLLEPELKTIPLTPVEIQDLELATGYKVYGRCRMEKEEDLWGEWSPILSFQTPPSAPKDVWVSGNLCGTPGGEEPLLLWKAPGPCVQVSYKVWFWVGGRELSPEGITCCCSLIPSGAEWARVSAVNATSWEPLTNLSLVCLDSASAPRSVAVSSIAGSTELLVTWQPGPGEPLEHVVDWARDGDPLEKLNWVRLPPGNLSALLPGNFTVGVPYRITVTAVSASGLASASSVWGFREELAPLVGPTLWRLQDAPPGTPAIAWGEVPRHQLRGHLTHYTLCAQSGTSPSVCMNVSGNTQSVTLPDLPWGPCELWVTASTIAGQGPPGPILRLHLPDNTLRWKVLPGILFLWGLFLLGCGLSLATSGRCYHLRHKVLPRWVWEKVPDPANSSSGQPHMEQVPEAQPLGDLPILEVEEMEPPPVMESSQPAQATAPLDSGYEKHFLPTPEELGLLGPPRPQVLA
# Chain of UniProt O43934 (O43934 whole entry, looked up): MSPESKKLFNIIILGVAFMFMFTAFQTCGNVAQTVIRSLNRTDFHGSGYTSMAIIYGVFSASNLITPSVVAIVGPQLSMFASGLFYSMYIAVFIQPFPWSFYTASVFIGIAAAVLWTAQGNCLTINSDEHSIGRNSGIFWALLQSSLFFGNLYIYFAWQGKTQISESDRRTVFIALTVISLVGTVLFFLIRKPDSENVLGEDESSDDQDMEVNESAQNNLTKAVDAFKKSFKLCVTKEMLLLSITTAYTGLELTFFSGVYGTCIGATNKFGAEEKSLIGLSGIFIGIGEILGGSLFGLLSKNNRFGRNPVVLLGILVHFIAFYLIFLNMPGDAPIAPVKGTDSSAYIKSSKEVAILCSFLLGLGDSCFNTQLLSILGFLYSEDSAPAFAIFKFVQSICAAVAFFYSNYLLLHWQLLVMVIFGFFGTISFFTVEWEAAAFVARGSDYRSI
# Chain of UniProt Q6NUT3 (Q6NUT3 whole entry, looked up): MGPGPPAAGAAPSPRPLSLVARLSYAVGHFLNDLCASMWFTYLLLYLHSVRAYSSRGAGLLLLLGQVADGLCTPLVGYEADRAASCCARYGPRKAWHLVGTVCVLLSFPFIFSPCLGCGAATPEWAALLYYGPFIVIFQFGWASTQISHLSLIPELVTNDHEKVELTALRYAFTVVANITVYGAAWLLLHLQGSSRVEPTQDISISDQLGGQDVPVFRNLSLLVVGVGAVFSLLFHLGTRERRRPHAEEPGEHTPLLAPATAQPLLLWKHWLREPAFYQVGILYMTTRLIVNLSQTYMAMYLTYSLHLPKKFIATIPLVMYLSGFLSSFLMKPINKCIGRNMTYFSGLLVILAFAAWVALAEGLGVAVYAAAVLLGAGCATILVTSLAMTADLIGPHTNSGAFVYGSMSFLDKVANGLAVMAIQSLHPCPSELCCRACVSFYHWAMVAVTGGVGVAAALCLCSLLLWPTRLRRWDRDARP
# Chain of UniProt O43513 (O43513 whole entry, looked up): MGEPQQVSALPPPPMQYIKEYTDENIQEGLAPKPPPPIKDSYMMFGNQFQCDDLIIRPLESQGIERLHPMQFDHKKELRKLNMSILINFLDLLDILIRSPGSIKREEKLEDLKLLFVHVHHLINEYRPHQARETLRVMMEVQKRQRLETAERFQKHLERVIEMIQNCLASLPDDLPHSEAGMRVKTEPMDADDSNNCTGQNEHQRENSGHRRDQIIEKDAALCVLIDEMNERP
# Chain of UniProt O95279 (O95279 whole entry, looked up): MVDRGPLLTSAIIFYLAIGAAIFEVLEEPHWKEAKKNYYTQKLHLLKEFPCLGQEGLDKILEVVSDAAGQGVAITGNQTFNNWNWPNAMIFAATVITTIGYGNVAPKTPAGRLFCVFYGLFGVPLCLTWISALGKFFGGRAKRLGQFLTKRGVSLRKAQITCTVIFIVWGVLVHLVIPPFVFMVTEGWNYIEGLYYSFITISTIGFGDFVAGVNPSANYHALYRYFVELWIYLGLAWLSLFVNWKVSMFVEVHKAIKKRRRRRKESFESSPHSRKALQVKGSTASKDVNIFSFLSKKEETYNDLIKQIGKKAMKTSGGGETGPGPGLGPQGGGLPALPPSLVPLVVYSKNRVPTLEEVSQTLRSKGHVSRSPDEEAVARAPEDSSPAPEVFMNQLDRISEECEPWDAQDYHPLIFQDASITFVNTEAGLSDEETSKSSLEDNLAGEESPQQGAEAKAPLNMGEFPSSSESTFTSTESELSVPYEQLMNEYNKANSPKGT
# Chain of UniProt P17936 (P17936 whole entry, looked up): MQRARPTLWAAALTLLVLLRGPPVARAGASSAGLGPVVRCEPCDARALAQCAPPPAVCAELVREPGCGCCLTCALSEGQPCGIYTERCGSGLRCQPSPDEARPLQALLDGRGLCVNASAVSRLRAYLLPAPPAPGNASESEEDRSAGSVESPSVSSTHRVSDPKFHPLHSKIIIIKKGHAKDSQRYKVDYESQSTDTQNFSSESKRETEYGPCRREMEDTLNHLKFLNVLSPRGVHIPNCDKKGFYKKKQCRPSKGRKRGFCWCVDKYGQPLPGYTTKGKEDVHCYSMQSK
Target,log2 fold change (saracatinib),log2 fold change (sotrastaurin),log2 fold change (alvocidib),log2 fold change (Tubastatin A),log2 fold change [1],log2 fold change (defactinib),log2 fold change (rucaparib),log2 fold change [2],log2 fold change (encorafenib),log2 fold change [3]
MED22 (UniProt Q15528),-0.089,-0.007,-0.055,0.332,-0.051,-0.043,0.021,0.044,0.12,0.097
MICU1 isoform 3 (UniProt Q9BPX6),-0.073,0,0.005,-0.007,-0.054,0.172,0.134,-0.012,0.121,-0.05
KDM5D isoform 3 (UniProt Q9BY66),-0.063,0.078,-0.193,-0.451 (active),0.026,-0.357,0.067,-0.078,0.198,-0.05
KLHL18 (UniProt O94889),-0.033,-0.042,-0.084,0.144,-0.077,-0.04,-0.042,0.007,0.019,-0.05
LMBRD2 (UniProt Q68DH5),0.04,0.02,-0.041,-0.032,-0.014,-0.01,0.003,-0.037,0.021,-0.021
IL27RA (UniProt Q6UWB1),0.062,0.014,-0.025,0.063,0.056,-0.097,-0.03,0.065,-0.023,0
MAGEA9 (UniProt P43362),0.041,-0.037,-0.346,-0.038,-0.001,-0.175,-0.153,0.015,0.039,-0.082
JMJD6 isoform 3 (UniProt Q6NYC1),-0.01,-0.018,-0.076,-0.122,0.081,-0.188,0.061,-0.016,0.026,0.035
MASTL (UniProt Q96GX5),0.107,-0.12,-0.061,–,0.054,0.037,-0.17,-0.055,0.083,0.079
IGFBP3 isoform 2 (UniProt P17936),-0.092,0.245,0.251,0.001,–,0.17,–,-0.08,–,0.045
MED7 (UniProt O43513),-0.026,0.151,-0.072,-0.145,-0.056,-0.015,–,-0.006,–,0.012
MED8 isoform 2 (UniProt Q96G25),0.003,0.044,0.007,–,0.039,-0.031,0.04,-0.131,-0.024,0.141
LARP4 isoform 4 (UniProt Q71RC2),-0.066,-0.051,0.031,0.041,0.047,-0.036,0.257,0.059,0.086,-0.014
ME2 (UniProt P23368),0.061,0.014,0.022,0.026,0.151,-0.037,-0.011,-0.11,0.015,0.034
MAGED1 isoform 2 (UniProt Q9Y5V3),-0.073,-0.196,0.002,–,0.015,0.036,–,0.117,–,0.197
MARCKS (UniProt P29966),0.019,0.077,-0.016,0.039,0.005,0.009,-0.02,-0.02,-0.014,0.002

Target,log2 fold change (saracatinib),log2 fold change (sotrastaurin),log2 fold change (alvocidib),log2 fold change (Tubastatin A),log2 fold change [1],log2 fold change (defactinib),log2 fold change (rucaparib),log2 fold change [2],log2 fold change (encorafenib),log2 fold change [3]
IGFBP4 (UniProt P22692),0.004,0.114,0.063,-0.034,-0.044,0.036,0.007,-0.019,-0.034,0.014
MAPKAPK2 (UniProt P49137),0.077,-0.035,0,-0.006,-0.01,-0.013,0,-0.022,0.139,0.023
MFN1 (UniProt Q8IWA4),-0.029,0.016,-0.076,0.025,-0.019,-0.074,-0.015,0.023,0.038,0
MFSD12 isoform 3 (UniProt Q6NUT3),-0.154,-0.172,-0.04,0.031,0.042,–,-0.14,-0.144,0.196,–
LUZP1 (UniProt Q86V48),0.075,-0.088,0.229,0.13,-0.022,-0.498,–,0.002,–,-0.209
KNTC1 (UniProt P50748),-0.034,-0.051,0.013,0.018,0.033,-0.044,0.021,-0.076,0.077,-0.041
MELK (UniProt Q14680),-0.005,0.166,0.011,0.074,-0.347,–,0.125,0.196,0.06,–
MAGEA8 (UniProt P43361),-0.006,–,-0.022,0.101,0.123,-0.267,-0.012,-0.092,0.038,-0.038
IL10RB (UniProt Q08334),0.107,-0.021,–,0.022,-0.121,-0.042,0.015,-0.005,-0.093,0.026
MED12 isoform 2 (UniProt Q93074),0.072,-0.09,–,0.32,0.303,–,0.137,0.102,0.145,–
MFSD11 (UniProt O43934),0.092,0.085,-0.029,0.005,–,-0.033,-0.002,-0.127,-0.047,-0.015
MFAP3 (UniProt P55082),0.088,0.019,–,0.068,–,0.306,–,0.002,–,-0.189
KXD1 (UniProt Q9BQD3),-0.097,–,-0.105,-0.01,0.008,-0.03,-0.051,-0.07,0.018,0.017
KCNK5 (UniProt O95279),-0.444,-0.047,-0.239,–,-0.05,–,0.05,-1.08 (active),0.017,–
LSR isoform 3 (UniProt Q86X29),-0.207,0.176,0.088,0.084,–,–,–,0.114,–,–
